# Results taken from PubChem BioAssay (EPA / NIEHS).
# Where “and” joins values, the source holds several entries; their conditions need not be identical. Identical values can stand only once. Records with an inconclusive call do not appear. Some structures have more than one record in an assay (separate samples or runs), and their calls can disagree. Calls of active or inactive are those of the source. Rule for the calls, unless noted: active = hit-call score of the fitted dose curve at least 0.9, where 1 is the maximum; inactive = score below 0.9.
# Experiments:
# [1] = tested on: SRY-box transcription factor 17 (SOX17) Protein Expression, Deisenroth Lab, SOX17 (gene 64321); assay: CCTE_Deisenroth_DEVTOX-GLR_Endo_SOX17: CCTE's DevTox GLR-Endo Assay Evaluation of SRY-box transcription factor 17 (SOX17) Protein Expression, Deisenroth Lab (AID 2284413)
# Procedure, shortened: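 Endpoint: % change in SOX17+ fraction (SOX17+ cells / cell count) vs 0.2% DMSO solvent control. RUES2-GLR reporter cells, 48 h endoderm differentiation, two doses at 24 h intervals, high-content fluorescence imaging, 5 fields/well.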
# [2] = tested on: Brachyury (BRA) Protein Expression, TBXT (gene 6862); assay: CCTE_Deisenroth_DEVTOX-GLR_Endo_BRA: CCTE's DevTox GLR-Endo Assay Evaluation of Brachyury (BRA) Protein Expression, Deisenroth Lab (AID 2284417)
# Procedure, shortened: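 RUES2-GLR human pluripotent cells, seeded 24 h, then differentiated 48 h in defined media with two chemical exposures 24 h apart (10-point series, 1 nM - 200 uM). Fixed, nuclear-stained, imaged; endpoint is percent BRA+ cells minus 0.2% DMSO control.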
# [3] = CCTE_Padilla_ZF_Score.Swim_bladder: CCTE's 144 Hour Post-fertilization zebrafish Assay Score for Swim Bladder Malformation, Padilla Lab (AID 2284408)
# Procedure, shortened: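 Wild-type zebrafish embryos, one per well in 10% Hanks', dosed at 6–8 hpf, sealed, reared at 26C and rinsed at 5 dpf. Blinded assessors scored uninflated swim bladder by stereomicroscopy at 6 dpf, relative to DMSO.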
# [4] = CCTE_Padilla_ZF_Score.Position: CCTE's 144 Hour Post-fertilization zebrafish Assay Score for Position, Padilla Lab (AID 2284409)
# Experimental: (§1) CCTE_Padilla_ZF_Phenotype_Score is a whole embryo, multiplexed assay using zebrafish ova exposed for 144 hours post fertilization on a 96-well plate.CCTE_Padilla_ZF_Score.Position is one of one assay component(s) measured or calculated from the CCTE_Padilla_ZF_Phenotype_Score assay. It is designed to make measurements of zebrafish development as detected with brightfield microscopy of developing zebrafish embryos.Data from the assay component CCTE_Padilla_ZF_Score.Position was analyzed into 1 assay endpoints. This assay endpoint, CCTE_Padilla_ZF_Score.Position, was analyzed in the positive analysis fitting direction relative to DMSO as the negative control and baseline of activity. Using a type of viability reporter, gain-of-signal activity can be used to understand changes in developmentals as they relate to the whole embryo. To generalize the intended target to other relatable targets, this assay endpoint is annotated to the zebrafish development intended target family, where the subfamily is embryonic mobility.
# (§2) Zebrafish husbandry: Wild type adult zebrafish (Danio rerio; undefined outbred stock obtained from Aquatic Research Organisms, Hampton, NH, 03842) were housed in an AAALAC-approved animal facility at 28C with a 14:10 h light: dark cycle (lights on at 08:30 h). Adult fish (2-3 females per male; density = 15-20 adults per tank) were kept in one of several 9-liter (L) flow-through colony tanks (Aquaneering Inc., San Diego, CA). All adults in a colony tank were placed in a 2 L (static) breeding tank (Aquatic Habitats, Apopka, FL) one hour prior to light onset. Typically, adults from two to three colony tanks were mated on the same day. Two hours after light onset the adults were returned to the colony tank. All embryos were gathered from each breeder tank, pooled, and placed in a 28C water bath for 2 h, followed by two washes with 0.06% bleach (v/v) in 10% Hanks' Balanced Salt Solution (13.7 mM NaCl 0.54 mM KCl, 25 uM Na2HPO4, 130 uM CaCl2 100 um MgSO4 and 420 um NaHCO3,), hereafter referred to as Hanks' solution, for 5 min in order to remove any residual bacteria or fungi. Immediately following washing, the embryos were examined, and healthy embryos were separated from dead or unfertilized eggs and moved into fresh Hanks'. Chemical exposures: Zebrafish embryos were exposed in 96-well plates. Between 6- and 8-hours post fertilization (hpf), healthy embryos (with chorions) were transferred, one embryo per well, into 96 well (0.5 mL) microtiter plates (Cell Culture-Treated, Flat-Bottom Microplate 96 well [Corning Costar, Kennebunk, ME; Cat 09-761-145]) filled with 200 uL of Hanks' solution. A random number generator was used to assign the order in which the rows of embryos were plated in 96 well plates each week. After plating, the embryos were dosed with 0.8 uL of the chemical dosing solution then immediately sealed with AlumaSeal II (Excel Scientific Inc, Victorville, CA) to prevent volatilization of the chemicals, and then placed in a leakproof secondary container. These containers were placed in an incubator maintained on a 14:10 h light: dark cycle at 26C for rearing. On 5 dpf, live larvae were gently moved out of the plate with test chemicals and into a new 96 well mesh plate (Millipore Corp., Bedford, MA) with just the Hanks' solution. […]
# [5] = CCTE_Padilla_ZF_Score.Living: CCTE's 144 Hour Post-fertilization zebrafish Assay Score for Viability, Padilla Lab (AID 2284410);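 note: larval death at 6 dpf judged by absent heartbeat or coagulation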
# Procedure, shortened: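 Wild-type zebrafish embryos were exposed singly from 6–8 hpf in sealed wells of Hanks' solution at 26C, then rinsed at 5 dpf. At 6 dpf, blinded assessors scored mortality (no heartbeat or coagulation) by stereomicroscopy, fitted against DMSO.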
# [6] = CCTE_Padilla_ZF_Score.General: CCTE's 144 Hour Post-fertilization zebrafish Assay Score for General Malformation, Padilla Lab (AID 2284411)
# Procedure, shortened: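 Wild-type zebrafish embryos were plated singly at 6-8 hpf in 10% Hanks' and exposed in sealed wells at 26C until rinsed on 5 dpf. At 6 dpf two blinded assessors scored mortality, hatching and malformations by stereomicroscopy; gain-of-signal versus DMSO.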
# [7] = CCTE_Padilla_ZF_Score.Tail: CCTE's 144 Hour Post-fertilization zebrafish Assay Score for Tail Malformation, Padilla Lab (AID 2284414)
# Procedure, shortened: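 Wild-type zebrafish embryos, one per well in 200 uL 10% Hanks', dosed at 6-8 hpf, sealed, and kept at 26 C on a 14:10 h light cycle. Chemical was rinsed out at 5 dpf. Blinded brightfield scoring of tail defects followed at 6 dpf.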
# [8] = CCTE_Padilla_ZF_Score.Blood_pooling: CCTE's 144 Hour Post-fertilization zebrafish Assay Score for Blood Pooling, Padilla Lab (AID 2284415)
# Experimental: as §1, with “plate.CCTE_Padilla_ZF_Score.Blood_pooling” for “plate.CCTE_Padilla_ZF_Score.Position”, “CCTE_Padilla_ZF_Score.Blood_pooling” for “CCTE_Padilla_ZF_Score.Position”, “CCTE_Padilla_ZF_Score.Blood_pooling,” for “CCTE_Padilla_ZF_Score.Position,”, “swim bladder morphogenesis.” for “embryonic mobility.”
# as §2
# [9] = CCTE_Padilla_ZF_Score.Any: CCTE's 144 Hour Post-fertilization zebrafish Assay Score for Any Mortality or Malformation, Padilla Lab (AID 2284416)
# Procedure, shortened: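 Wild-type zebrafish embryos with chorions, one per well in 10% Hanks' from 6–8 hpf, dosed in sealed plates at 26 C, 14:10 h light:dark; rinsed at 5 dpf; blinded scoring at 6 dpf for death or malformation, versus DMSO.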
# [10] = tested on: SRY-box transcription factor 2 (SOX2) Protein Expression, Deisenroth Lab, SOX2 (gene 6657); assay: CCTE_Deisenroth_DEVTOX-GLR_Endo_SOX2: CCTE's DevTox GLR-Endo Assay Evaluation of SRY-box transcription factor 2 (SOX2) Protein Expression, Deisenroth Lab (AID 2284412; active = hit-call score of the fitted dose curve at least 0.9, where 1 is the maximum)
# Procedure, shortened: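 RUES2-GLR human pluripotent cells were seeded 24 h, then differentiated 48 h with two chemical exposures 24 h apart. Cells were fixed, nuclei stained and imaged by high-content microscopy. Endpoint is %SOX2+ cells over cell count, minus 0.2% DMSO control; 10-point series 1 nM–200 uM.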
structure (smiles),measurement,setting,value
CC(O)CO (stereo not given),outcome,[1],inactive
same,outcome,[2],inactive
C=C(C)C(=O)OCCC(F)(F)C(F)(F)C(F)(F)C(F)(F)C(F)(F)C(F)(F)F,outcome,[3],inactive
same,outcome,[4],inactive
same,outcome,[5],inactive
same,outcome,[6],inactive
same,outcome,[7],inactive
same,outcome,[8],inactive
same,outcome,[9],inactive
CC1=C(/C=C/C(C)=C/C=C/C(C)=C/C(=O)O)C(C)(C)CCC1,AC50,[10],16 µM (active)
same,AC50,[1],0.102 µM (active)
same,AC50,[2],8.08 µM (active)
FC(F)(I)C(F)(F)C(F)(F)C(F)(F)C(F)(F)C(F)(F)I,AC50,[3],10.9 µM (active) and 8.3 µM (active)
same,AC50,[4],28 µM (active) and 4 µM (active)
same,AC50,[5],88.8 µM (active)
same,outcome,[5],inactive
same,AC50,[6],15.6 µM (active) and 5.69 µM (active)
same,outcome,[7],inactive
same,AC50,[8],28.6 µM (active) and 3 µM (active)
same,AC50,[9],10 µM (active) and 3.34 µM (active)
NCC(F)(F)C(F)(F)C(F)(F)C(F)(F)C(F)(F)C(F)(F)C(F)(F)F,outcome,[3],inactive
same,outcome,[4],inactive
same,outcome,[5],inactive
same,outcome,[6],inactive
same,outcome,[7],inactive
same,outcome,[8],inactive
same,outcome,[9],inactive
OCCC(F)(F)C(F)(F)C(F)(F)C(F)(F)C(F)(F)C(F)(F)C(F)(F)C(F)(F)F,outcome,[3],inactive
same,outcome,[4],inactive
same,AC50,[5],78.3 µM (active)
same,AC50,[6],88.8 µM (active)
same,outcome,[7],inactive
same,outcome,[8],inactive
same,outcome,[9],inactive
CCCCCCCCCCCCCC[N+](C)(C)C,outcome,[6],inactive
OCCC(F)(F)C(F)(F)C(F)(F)C(F)(F)C(F)(F)C(F)(F)F,AC50,[3],52.7 µM (active)
same,outcome,[4],inactive
same,outcome,[5],inactive
same,AC50,[6],2.19 µM (active)
same,outcome,[7],inactive
same,outcome,[8],inactive
same,AC50,[9],28.6 µM (active)
C[C@@H]1C[C@H]2[C@@H]3CCC4=CC(=O)C=C[C@]4(C)[C@@]3(F)[C@@H](O)C[C@]2(C)[C@@]1(O)C(=O)COP(=O)(O)O,outcome,[10],inactive
same,outcome,[1],inactive
same,outcome,[2],inactive
